Results filed as inconclusive are left out. Calls of active or inactive are those of the source. Calls follow the shape of the dose curve; as a rule, active = well fitted cell-killing curve with a large enough effect in the repeat runs; inconclusive = weak or mixed curves; inactive = flat fitted curve, though single readings scatter.
assay: qHTS RealTime-Glo MT Cell Viability Assay in HepG2 cells - 8 hour (AID 1224873); conditions: RealTime-Glo luminescence; series mostly up to 76.8 µM; also: nearly all actives have a fitted effect of over 55% in size
Text: National Center for Advancing Translational Sciences [NCATS]
NIH Chemical Genomics Center [NCGC]
U.S. Environmental Protection Agency [EPA]
National Institutes of Environmental Health Sciences [NIEHS]
National Toxicology Program [NTP]
U.S. Food and Drug Administration [FDA]
Measure of cell viability is critical in the cell-base assay. Analysis of cell viability is necessary for the characterization of cell responses to cytotoxic drugs and environmental stress. A RealTime-Glo MT Cell Viability Assay to monitor cell viability in real time of continues cell culture during 40 hours of compound treatment was used to screen Tox21 10K library compounds in HepG2 cells. The RealTime-Glo MT Cell Viability Assay is a nonlytic, homogeneous, bioluminescent method to measure cell viability in real time using a simple, plate-based method. The assay involves adding NanoLuc luciferase and a cell-permeant prosubstrate to cells in culture. Viable cells reduce the proprietary prosubstrate to generate a substrate for NanoLuc luciferase. This substrate diffuses from cells into the surrounding culture medium, where it is rapidly used by the NanoLuc Enzyme to produce a luminescent signal. The signal correlates with the number of viable cells, making the assay well suited for cytotoxicity studies.
Tox21 Assay Protocol Summary:
The mixture of HepG2 cell suspension and reagents were dispensed at 600cells/6 ul/well in 1536-well tissue culture treated black solid bottom plates using a Multidrop dispenser. After the assay plates were incubated at a 37 C/5% CO2 incubator for 5 hours, 23 nL of compounds dissolved in DMSO, positive and negative controls was transferred to the assay plate by a pintool work station. The plates were incubated at 37 C for 40 hours. The luminescence intensity were measured at 0h, 8h, 16h, 24h, 32h and 40h time points using ViewLux plate reader during compound treatment.

SMILES | outcome
CNS(=O)(=O)CCc1ccc2[nH]cc(C3CCN(C)CC3)c2c1 | inactive
CC(CN)CC(C)(C)CCN (stereo not given) | inactive
c1ccc2nccnc2c1 | inactive
C#CC(C)N(C)C(=O)Nc1ccc(Cl)cc1 (stereo not given) | inactive
O=C(CCN1CCN(CCO)CC1)N1c2ccccc2Sc2ccc(C(F)(F)F)cc21 | inactive
CC(CC=O)CCCC(C)(C)O (stereo not given) | inactive
CC(=O)NCCCCCC(=O)O | inactive
FC(F)(F)c1ccccc1-n1ccnc1 | inactive
CCCCCCCCCCCCCC | inactive
NS(=O)(=O)c1cc2c(cc1Cl)CN(C1CCCCC1)C2=O | inactive
NCCS | inactive
CCCCCCCCC1CCC(=O)O1 (stereo not given) | inactive
CC(C)C(=O)OCCc1ccccc1 | inactive
Nc1ccc(S(=O)(=O)Nc2ccc(Cl)nn2)cc1 | inactive
CC(N)C(=O)OC(C)(C)Cc1ccc(Cl)cc1 (stereo not given) | inactive
C=Cc1ccccn1 | inactive
C=C(C)C(=O)OCCOP(=O)(O)OCCOC(=O)C(=C)C | inactive
CCc1ccc(C=O)cc1 | inactive
CCCCCCCCSCC | inactive
CN(C)C(=O)CNC(=O)Cc1ccccc1 | inactive

SMILES | outcome
O=C(O)c1ccc(Cl)cc1Cl | inactive
CCOC(=O)/C=C/c1ccccc1 | inactive
Cc1cccc(OCC(O)CNC(C)(C)C)c1C (stereo not given) | inactive
COC(=O)[C@@H]1[C@H]2C[C@H]3c4[nH]c5ccccc5c4CCN3C[C@@H]2CC[C@@H]1O | inactive
CCCCCCCCC(=O)Cl | inactive
CCC(C=O)CC | inactive
OC[C@H](Cc1cccc(O)c1)[C@H](CO)Cc1cccc(O)c1 | inactive
CC(=O)NCc1c(I)c(NC(C)=O)c(I)c(C(=O)O)c1I | inactive
CC(=O)N[C@@H](CCC(=O)O)C(=O)O | inactive
COCCc1ccc(OCC2CO2)cc1 (stereo not given) | inactive
COC(=O)CCCCCCCC(=O)OC | inactive
Cc1cccc2nccnc12 | inactive
CC(C)C(=O)OCc1cccc(OC(=O)[C@@H]2N3C(=O)[C@@H](NC(=O)Cc4ccccc4)[C@H]3SC2(C)C)c1 | inactive
ClCCCl | inactive
O=C(O)CCSSCCC(=O)O | inactive
C[C@H](N)[C@H](O)c1cccc(O)c1 | inactive
O=C(O)C(=O)Cc1ccccc1 | inactive
O=C(O)c1cc(Cl)cc([N+](=O)[O-])c1Cl | inactive
CC(C)NCC(O)COc1ccc(COCCOC(C)C)cc1 (stereo not given) | inactive
CCOCCOC(=O)/C=C/c1ccc(OC)cc1 | inactive
